From ChEMBL document CHEMBL1157539, “Thousands of chemical starting points for antimalarial lead identification” (Nature, 2010)

Columns and labels:
Assay type in all cases: functional
Plasmodium falciparum [1] = assay: GSK_TCMDC: Inhibition of Plasmodium falciparum 3D7 in whole red blood cells, using parasite LDH activity as an index of growth. Test compounds present at 2uM
Plasmodium falciparum [2] = assay: GSK_TCMDC: Inhibition of Plasmodium falciparum Dd2 in whole red blood cells, using parasite LDH activity as an index of growth. Test compounds present at 2uM
HepG2 = assay: GSK_TCMDC: Percent inhibition of human HepG2 cell line. Test compounds present at 10uM.

SMILES | Inhibition (Plasmodium falciparum [1]) [%] | Inhibition (Plasmodium falciparum [2]) [%] | Inhibition (HepG2) [%]
Cc1ccc(S(=O)(=O)N2CCN(C(=O)c3cc(-c4cccs4)n[nH]3)CC2)c(C)c1 | 85 | 81 | 0
O=C(c1cc(C(=O)Nc2ccccc2F)c(=O)n(-c2ccccc2F)c1)c1cc(Cl)ccc1O | 98 | 80 | 2
Br.CC1(C)NC(N)=NC(=N)N1OCCc1ccccc1 | 96 | 95 | 70
CC(=O)N1N=C(c2cccs2)Sc2c1nc(-c1ccc(Cl)cc1)n2C(C)=O | 99 | 93 | 3
CC(C)CCN1CCCN(Cc2cccc(NC(=O)c3cc4ccccc4s3)c2)CC1.O=C(O)C(F)(F)F | 96 | 8 | 34
Cc1nn(-c2cccc(C(F)(F)F)c2)c2sc(C(=O)NC3CCN(C(C)C)CC3)cc12 | 94 | 20 | 98
COc1ccc(NC(=O)[C@H](CC(C)C)Nc2cc(C)nc(NCCc3ccc(F)cc3)n2)cc1.O=C(O)C(F)(F)F | 100 | 79 | 1
CC(C)C[C@H](NC(=O)c1ccc(OCCN2CCOCC2)cc1)C(=O)NC(/C=N/N1CCCC1=O)C(C)C (some centres not stated) | 90 | 81 | 3
NS(=O)(=O)c1cncc(-c2ccc3nccc(-c4cn[nH]c4)c3n2)c1 | 99 | 100 | 33
CCCNc1nc(Nc2ccccc2C)nc2ccccc12 | 95 | 64 | 13
CC(C)Cc1cn(-c2nc(-c3nc4ccccc4[nH]3)cs2)c2ccncc12.Cl | 100 | 99 | 34
Cn1cccc1C(=O)C(=O)Nc1cccc(-c2ccc(-c3nc4cc(C(F)(F)F)ccc4[nH]3)cc2)c1 | 94 | 27 | 62
O=C(Nc1ccccc1)Nc1ccc(-n2ccc(C(F)(F)F)n2)cc1 | 95 | 85 | 15
COc1ccc2nccc([C@@H](O)CN3CCC(NCc4ccc5c(c4)N(C)C(=O)CO5)CC3)c2c1.O=C(O)C(=O)O | 100 | 95 | 0
COCCNCc1cccc(-c2ccc3nccc(Nc4cc(O)ccc4C)c3c2)c1 | 100 | 92 | 0
Nc1ncc(-c2cccc(OCc3ccccc3)c2)cc1-c1nnc2ccc(Cl)nn12 | 94 | 7 | 0
Cn1cc(CN2CCC(OC(c3ccccc3)c3ccc(Cl)cc3)CC2)cn1 (configuration not stated) | 94 | 61 | 39
CS(=O)(=O)CCNCc1nc(-c2ccc3c(Nc4ccc(Cl)cc4F)ccnc3c2)cs1 | 88 | 28 | 19
CCN(CC)CCCCCNc1c2ccc(Cl)cc2nc2ccc(OC)cc12.Cl | 99 | 99 | 96
CC1(C)NC(N)=NC(=N)N1OCc1cc(Cl)cc2c1OCOC2.Cl | 95 | 64 | 65
CC(C)CN1CCCN(Cc2cccc(NC(=O)c3ccc(-c4ccccc4)cc3)c2)CC1.O=C(O)C(F)(F)F | 99 | 24 | 30
CCCCCCN1CCCN(Cc2ccc(C(=O)Nc3ccc(C(C)C)cc3)cc2)CC1.O=C(O)C(F)(F)F | 93 | 50 | 40
Br.c1ccc(-c2nc(Nc3ccncc3)sc2-c2ccccc2)cc1 | 97 | 18 | 0
COc1c(C2CCN(CCCCNC(=O)C=Cc3cc4cc(Cl)ccc4o3)CC2)ccc2c1CCCC2 | 87 | 19 | 33
CCNc1cc(C(=O)N[C@@H](Cc2ccccc2)[C@H](O)CNC2(C)CCCCC2)cc(N2CCCCS2(=O)=O)c1.Cl | 100 | 98 | 13
O=C(Nc1cccc(CN2CCCN(Cc3ccccc3)CC2)c1)c1cc2ccccc2s1.O=C(O)C(F)(F)F | 87 | 28 | 41
COc1ccc2nccc([C@@H](O)CN3CCC(NCc4ccc5nc[nH]c(=O)c5c4)CC3)c2c1.O=C(O)C(=O)O | 99 | 4 | 12
COc1ccc(O)c(C(=O)c2cc(C(=O)NCCc3ccccc3)c(=O)n(CCc3ccccc3)c2)c1 | 97 | 18 | 11
O=C(Nc1cccc(-c2nn3ccccc3c2-c2ccnc(Nc3ccc(NCCCN4CCOCC4)c(F)c3)n2)c1)c1c(F)cccc1F | 100 | 97 | 86
